p53ts 39C tox: kills p53ts cells at the nonpermissive temperature; actives 1.5% (n = 130,000); Potency, µM (highest dose often 46.1 µM), hits mostly cytotoxic; H1299-p53A138V viability at 39C, ATP luminescence, 24 h; note: nearly all actives have a fitted effect of over 55% in size
p53ts 32C kill: p53ts cell cytotoxicity, permissive temperature; H1299-p53A138V at 32C, ATP luminescence viability, 24 h; Potency, µM (doses to about 46.1 µM), usual class: cytotoxic; actives 0.93% (n = 130,000); AID 924; note: nearly all actives have a fitted effect of over 55% in size
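Viability by ATPlite luminescence after 24 h compound treatment (up to 46 uM) at the permissive 32C. Cells are H1299 carrying p53 A138V. Scale runs from DMSO basal to 100 uM tamoxifen as full kill; AC50 from Hill fits.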
IkB sig inh: IkB pathway inhibition in ABC-DLBCL cells. ABC-DLBCL IkBa-CBG/CBR dual luciferase ratio, 4 h; response scale: scaled: untreated 0%, proteasome inhibitor 100%. Potency, µM (doses to about 57.1 µM). actives 0.04% (n = 110,000). AID 445; active = well fitted curve in the direction sought with a large enough effect in the signal ratio, not every such curve was filed as active; inconclusive = small, poorly fitted or top-dose-only effect, or a change in a side signal; the % refers to the signal ratio;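 note: the direction sought is a rising ratio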
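In this assay, an IκBα–CBG68 fusion accumulates when IKK-driven degradation is blocked; native CBR normalizes for cell number. OCI-Ly3 cells were treated 4 h with compound and doxycycline, then green and red light read after Chroma-Glo addition.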
Peg3 imprint: inducers of genomic imprint erasure in mouse ES cells | mouse ES Peg3-LacZ reporter, beta-gal luminescence, 40 h | Potency, µM (titrated, usually from 60.7 µM), most hits filed as activators | actives 0.02% (n = 110,000) | AID 1948
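Gelatin-coated wells received 300 freshly trypsinized female ES cells with a Peg3LacZ-Neo reporter on the maternal allele, then incubated 40 hours at 37C. BetaGlo was added for 5 minutes at room temperature before a single luminescence read.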
Of the large screens only hits and unclear results are named; the others gave an inactive call; ! = not confirmed by another sample. A selection: hits, their analogues and other compounds. The true share with any hit is near 1.8%. Unless noted, calls come from the whole dose curve; as a rule, active = well fitted curve in the direction sought with a large enough effect; inconclusive = small, poorly fitted or top-dose-only effect, or another doubt; inactive = no such curve, though single readings can be large; an effect the other way counts as inactive or inconclusive.

COc1cccc(-c2oc3ccc(C)cc3c(=O)c2O)c1	p53ts 39C tox 10µM, p53ts 32C kill inconclusive, IkB sig inh inconclusive
CO/N=C1/c2cc(OC)ccc2O[C@@H](c2cccc(OC)c2)[C@H]1O	none (no result: IkB sig inh, Peg3 imprint)
Cc1cc(-c2ccc(C)c(S(=O)(=O)Nc3ccccc3C(F)(F)F)c2)on1	p53ts 39C tox inconclusive, IkB sig inh inconclusive
CCCCn1c(NC(=O)c2ccccc2)c(C#N)c2nc3ccccc3nc21	p53ts 39C tox 6.31µM, p53ts 32C kill inconclusive, IkB sig inh inconclusive
COc1cccc(NC(=S)N/N=C2/CCCCc3ccccc32)c1	p53ts 39C tox 22µM, p53ts 32C kill inconclusive (no result: IkB sig inh, Peg3 imprint)
CCc1ccc(NC(=O)Cn2nnc(-c3ccccc3N)n2)cc1	p53ts 32C kill inconclusive, IkB sig inh inconclusive
O=C(NCC12CC3CC(CC(C3)C1)C2)c1cc2n(n1)C(C(F)(F)F)CC(c1ccco1)N2 (stereo not drawn)	p53ts 39C tox 20µM
COc1ccc(C(=O)NCCCn2ccnc2)cc1	none
O[C@@H](c1cc([C@@]23C[C@H]4CC[C@@H]2C[C@H](C4)C3)nc2c(Cl)cc(Cl)cc12)C1CCCCN1 (stereo partly drawn)	none (no result: p53ts 39C tox, p53ts 32C kill, IkB sig inh)
COc1cc(/C=C(\C#N)c2nc3ccccc3[nH]2)ccc1OCc1cccc(C(F)(F)F)c1	p53ts 39C tox 3.16µM, p53ts 32C kill 12.6µM
C=C1CC[C@@H]2O[C@]2(C)CC[C@@H]2[C@H]1CC2(C)C	none (no result: p53ts 39C tox, p53ts 32C kill, Peg3 imprint)
COc1ccc(CC(=O)Nc2sc3c(c2C(=O)Nc2cccc(C)c2)CCCCC3)cc1	p53ts 39C tox 10µM, IkB sig inh inconclusive
CCN(CC)CCn1c(=N)n(CC(O)COc2ccccc2C)c2ccccc21 (stereo not drawn)	p53ts 39C tox 16µM, p53ts 32C kill inconclusive, IkB sig inh inconclusive
CCOc1ccc(-n2nc3ccc(NC(=O)c4ccc(-c5cccc(Cl)c5)o4)cc3n2)cc1	p53ts 39C tox 7.9µM, p53ts 32C kill inconclusive, IkB sig inh inconclusive
Cn1c(=O)n2n(c1=O)[C@H]1[C@H](O)[C@H]3O[C@@H]3/C(=N/OC[C@@H](O)COCc3ccco3)[C@@H]1CC2	none (no result: IkB sig inh, Peg3 imprint)
O=C(O)CCn1nnc(-c2cccs2)n1	none
CC(C)[C@@H]1OC(=O)C=CC=CC=CC=CC=CC[C@@H](O)[C@H](C)[C@@H](O)C[C@H](O)C[C@H](O)C[C@H](O)C[C@H](O)C[C@H](O)C[C@H](O)C=C[C@@H]1C	none (no result: p53ts 39C tox, p53ts 32C kill, Peg3 imprint)
COc1ccc(-c2nc3ccccc3s2)cc1O	p53ts 39C tox 2.5µM, p53ts 32C kill 5µM, IkB sig inh inconclusive (no result: Peg3 imprint)
Oc1ccc(Cl)c2cccnc12	none (no result: IkB sig inh)
Cc1ccc(CCNC(=O)CN2CCN(Cc3ccc(Cl)cc3)C2=O)cc1	none
CCN(CC)CCCNC(=O)c1nn(C)c2c1CSc1ccccc1-2	p53ts 39C tox 20µM, p53ts 32C kill inconclusive, IkB sig inh inconclusive
CCOC(=O)c1cccc(NC(=O)c2cc3ccccn3n2)c1	p53ts 39C tox 13µM, p53ts 32C kill 10µM, IkB sig inh inconclusive
Cc1ccc(C(=O)Nc2ccc(F)cc2)cc1S(=O)(=O)N1CCOCC1	IkB sig inh inconclusive
CCc1cccc(NC(=O)Cn2c(=O)n(CC(=O)NCCc3ccccc3)c(=O)c3ccccc32)c1	p53ts 39C tox 6.3µM, p53ts 32C kill 10µM, IkB sig inh inconclusive
Oc1cccc(-c2nc3ccccc3s2)c1	p53ts 39C tox 10µM, p53ts 32C kill 7.9µM
CCSc1ncc(Cl)c(C(=O)N2CCN(c3ccc(OC)cc3)CC2)n1	IkB sig inh inconclusive
COc1ccc(NC(=O)C(NS(=O)(=O)c2cccc3nsnc23)c2ccccc2)cc1 (stereo not drawn)	none
O=C(c1cc(-c2ccc(Cl)cc2)on1)N1CCOCC1	p53ts 39C tox 13µM, p53ts 32C kill 10µM, IkB sig inh inconclusive
O=C(Nc1nnc(/N=C/c2ccco2)s1)c1ccc(F)cc1	p53ts 39C tox 13µM, p53ts 32C kill 10µM
CC(=O)Nc1cc(OC(C)=O)c2nonc2c1OC(C)=O	p53ts 39C tox 7.94µM, p53ts 32C kill 3.16µM, IkB sig inh inconclusive
COc1cccc(CNC(=O)CSc2ncc(S(=O)(=O)c3ccc(Br)cc3)c(=O)[nH]2)c1	IkB sig inh inconclusive
CCN(Cc1ccccc1)S(=O)(=O)c1cc(C(=O)NCC2CCCCC2)ccc1OC	none (no result: p53ts 32C kill, IkB sig inh, Peg3 imprint)
CN(C)c1ccc(/C=C2/C(=O)Nc3ccccc32)cc1	p53ts 39C tox 10µM, p53ts 32C kill 10µM, IkB sig inh inconclusive
COc1ccc(CCN2CCC(Nc3nc4ccccc4n3Cc3ccc(F)cc3)CC2)cc1	p53ts 39C tox 12.6µM!
CCOc1ccccc1Nc1nc(-c2cccc(Cl)c2)c2c(n1)-c1ccccc1OC2	p53ts 39C tox 13µM, p53ts 32C kill inconclusive, IkB sig inh inconclusive
COc1ccc(NC(=O)c2cnc(N3CCCCC3)c3ccccc23)cc1Cl	p53ts 39C tox inconclusive, IkB sig inh inconclusive
Cc1cc(C(=O)CN2C(=O)c3ccccc3S2(=O)=O)c(C)n1CC1CCCO1 (stereo not drawn)	p53ts 39C tox 1µM, p53ts 32C kill 2.51µM
COc1ccc(C(=O)Nc2ccc3oc(-c4cc(Cl)ccc4Cl)nc3c2)cc1Br	p53ts 39C tox 10µM, p53ts 32C kill inconclusive, IkB sig inh inconclusive
COc1cccc(-c2nccc(N(C)Cc3ccco3)n2)c1	p53ts 39C tox 10µM, p53ts 32C kill 10µM
COc1ccc(-c2nc(Cn3c(=O)cc(-c4ccccc4)c4c(C)nn(C)c43)c(C)o2)cc1OC	none
CN(C)CCN(Cc1ccccc1)S(=O)(=O)c1cccc2cccnc12	none
Oc1c(CN2CCN(c3ccccn3)CC2)cc(Cl)c2cccnc12	IkB sig inh inconclusive
CCOC(=O)CCN1C(=O)[C@@H]2[C@H]3C(=CC[C@H]2C1=O)C(=O)[C@H]1O[C@H]1[C@H]3O	none (no result: IkB sig inh, Peg3 imprint)
COc1ccccc1C(=O)Oc1c(Sc2ccccc2)c(C)nn1-c1ccccc1	p53ts 32C kill 16µM, IkB sig inh inconclusive
CCCCCCCC/C=C\CCCCCCCC(=O)NCc1ccc(O)c(OC)c1	p53ts 39C tox 32µM, p53ts 32C kill inconclusive
Cc1ccc(-c2nnc(Nc3ccccc3)o2)cc1	p53ts 39C tox 3.16µM, p53ts 32C kill 3.16µM, IkB sig inh inconclusive
CCOc1ccc(C(=O)Nc2cc(C)on2)cc1	p53ts 39C tox 3.2µM, p53ts 32C kill 2.5µM
CCOC(=O)OCC1OC(c2ccccc2)C=CC1OC(=O)OCC (stereo not drawn)	none (no result: IkB sig inh, Peg3 imprint)
O=C1c2ccccc2NC(c2ccc3c(c2)OCO3)N1O (stereo not drawn)	p53ts 32C kill inconclusive
OC[C@H]1O[C@@H](n2cnc3c(NCCc4ccccc4)ncnc32)[C@H](O)[C@H]1O	none (no result: IkB sig inh)
O=C(Cn1c(=O)c2ccccc2n(CC(=O)Nc2ccc(F)cc2)c1=O)NCCc1ccccc1	IkB sig inh inconclusive
COC(=O)[C@@H]1C[C@H]1[C@@H](NS(=O)(=O)c1ccc(-c2ccccc2)cc1)c1ccccc1	none (no result: IkB sig inh)
C/C(=N\NC(=O)c1ccncc1)c1ccc2ccccc2c1O	p53ts 39C tox 2µM, p53ts 32C kill inconclusive
Cc1ccc(NC(=O)Cn2c(=O)n(-c3ccc(C)cc3)c(=O)c3c2cnn3C)cc1	none
CCOc1ccc(CCNC(=O)CSc2nnnn2-c2ccccc2Cl)cc1OCC	IkB sig inh inconclusive
COc1ccc(Nc2nc3c(S(=O)(=O)c4ccccc4)nnn3c3ccc(Cl)cc23)cc1	p53ts 39C tox 10µM, p53ts 32C kill inconclusive

Source: PubChem BioAssay (National Center for Advancing Translational Sciences (NCATS))
